29 molecules from ChEMBL document CHEMBL1157539, “Thousands of chemical starting points for antimalarial lead identification” (Nature, 2010) can be followed below.

Assay type in all cases: functional
The test system of assay [1] is Plasmodium falciparum. The assay is described as follows: GSK_TCMDC: Inhibition of Plasmodium falciparum 3D7 in whole red blood cells, using parasite LDH activity as an index of growth. Test compounds present at 2uM.
For assay [2], the system named is Plasmodium falciparum. The assay is described as follows: GSK_TCMDC: Inhibition of Plasmodium falciparum Dd2 in whole red blood cells, using parasite LDH activity as an index of growth. Test compounds present at 2uM.
The test system of a further assay is HepG2. The assay is described as follows: GSK_TCMDC: Percent inhibition of human HepG2 cell line. Test compounds present at 10uM.

Take `CC(C)(NCc1ncc[nH]1)c1nc(-c2ccc(Cl)c(O)c2)c(-c2ccncc2)[nH]1.Cl`: the Inhibition with Plasmodium falciparum [1] amounted to 95%; in the assay with Plasmodium falciparum [2], 97%; with HepG2, 42%.
`C=CCOC(=O)N1CCC(CNCc2ccc(-c3cccc(-c4nc5cccc(C)c5[nH]4)c3)cc2)C1.O=C(O)C(F)(F)F` (configuration not stated): the Inhibition in the assay on Plasmodium falciparum [1] was 100%; with Plasmodium falciparum [2] it was 99%; in the assay with HepG2, 25%.
As for `Cc1cccc2nc(-c3ccc(-c4ccc(NC(=O)Nc5ccc(Cl)cc5)cc4)s3)[nH]c12`, the Inhibition in the assay on Plasmodium falciparum [1] is recorded as 100%; in the assay with Plasmodium falciparum [2], 100%; with HepG2 it was 78%.
In the case of `COc1cc(Cc2cnc(N)nc2N)c2ccsc2c1OC.Cl`, the Inhibition in the assay with Plasmodium falciparum [1] amounted to 92%; in the assay with Plasmodium falciparum [2], 4%; with HepG2, 5%.
Consider `FC(F)(F)c1ccc(N2CCCN(Cc3cccc(-c4ccccc4CNCc4ccc5c(c4)OCO5)c3)CC2)nc1.O=C(O)C(F)(F)F`, for which the Inhibition is given as 87% in the assay with Plasmodium falciparum [1], 11% with Plasmodium falciparum [2] and 23% with HepG2.
Take `O=C(NCCc1ccccc1)c1cc(-c2cccnc2)cnc1NCC1CC1`: the Inhibition in the assay with Plasmodium falciparum [1] came to 93%; in the assay with Plasmodium falciparum [2], 35%; in the assay with HepG2, 3%.
Turning to `NCc1cccc(-c2cccc(CNC3CCN(Cc4ccccc4)CC3)c2)c1.O=C(O)C(F)(F)F`, the Inhibition in the assay on Plasmodium falciparum [1] amounted to 100%; in the assay on Plasmodium falciparum [2], 45%; in the assay on HepG2, 9%.
On to `CC(C)(C)C1CCC(CC2=C(C(=O)O)c3ccccc3C2=O)CC1` (configuration not stated), for which the values for the Inhibition in the assay on Plasmodium falciparum [1], in the assay on Plasmodium falciparum [2] and in the assay with HepG2 were 91%, 56% and 0%, respectively.
Turning to `Cc1cc(C)cc(CC(=O)N2CCC(n3c(C)nc4ccc(C)cc43)CC2)c1`, the values for the Inhibition with Plasmodium falciparum [1], with Plasmodium falciparum [2] and in the assay with HepG2 were 100%, 100% and 52%, respectively.
For `Cc1nn(-c2ccccc2)c2sc(C(=O)N(CCCN(C)C)c3nc(-c4ccccc4)cs3)cc12.Cl`, the Inhibition in the assay on Plasmodium falciparum [1] is on record as 95%; with Plasmodium falciparum [2] it was 36%; in the assay with HepG2 it was 99%.
The matching figures for `Oc1ccc2nc(NCCCc3ccccc3)nc(NCCc3ccccc3)c2c1`: 99%, 88% and 31%.
`COC(=O)C(C)NCC(=O)c1ccccc1.Cl` (configuration not stated): the Inhibition in the assay on Plasmodium falciparum [1] was found to be 97%; in the assay on Plasmodium falciparum [2], 23%; in the assay on HepG2, 5%.
Turning to `O=C(O)/C=C\C(=O)O.OCCN1CCN(C2Cc3ccc(F)cc3Sc3ccc(Cl)cc32)CC1` (configuration not stated), the Inhibition with Plasmodium falciparum [1] is 98%; with Plasmodium falciparum [2], 26%; with HepG2, 56%.
As to `CCOc1cc(Br)c(C(C)NC(=O)c2ccccc2)cc1OCC` (configuration not stated), the Inhibition worked out at 92% in the assay on Plasmodium falciparum [1], 10% in the assay on Plasmodium falciparum [2] and 0% in the assay on HepG2.
The matching figures for `O=C(c1cccc(-c2cccc(-c3nc4cc(C(F)(F)F)ccc4[nH]3)c2)c1)N1CCCCC1CN1CCC(O)C1` (configuration not stated): 91%, 100% and 51%.
`NC1CCCN(Cc2ccc(-c3ccc(-c4nc5ccccc5[nH]4)s3)cc2)C1.O=C(O)C(F)(F)F` (configuration not stated): the Inhibition was 100% with Plasmodium falciparum [1], 99% with Plasmodium falciparum [2] and 40% in the assay with HepG2.
The matching figures for `COc1ccc2ccccc2c1CNCC1CCN(CC2CCCCC2)CC1.O=C(O)C(F)(F)F`: 98%, 27% and 23%.
With `OC(CNc1ccnc(Nc2ccc(Cl)cc2)n1)c1cccc(C(F)(F)F)c1` (configuration not stated), the figures for the Inhibition with Plasmodium falciparum [1], in the assay on Plasmodium falciparum [2] and in the assay with HepG2 were 100%, 84% and 9%, respectively.
`CN(C)CCNc1ncnc2c1[nH]c1ccc(Br)cc12`: the Inhibition with Plasmodium falciparum [1] was 100%; with Plasmodium falciparum [2], 7%; with HepG2, 2%.
On to `CC(C)N1CCC(NCc2ccc(-c3ccc(Cl)cc3)cc2)CC1`, for which the Inhibition in the assay on Plasmodium falciparum [1] was 99%; in the assay on Plasmodium falciparum [2], 48%; in the assay with HepG2, 50%.
For `CC(=O)NCCNc1nccc(N2CCc3ncnc(Nc4ccc(OCc5cccc(F)c5)c(Cl)c4)c3C2)n1`, the results for the Inhibition with Plasmodium falciparum [1], in the assay with Plasmodium falciparum [2] and with HepG2 were 100%, 100% and 10%, respectively.
`Cc1cc(N(C)C2CCN(CC3CCCCC3)C2)nc(Nc2ccc(Br)cc2)n1` (configuration not stated): the Inhibition with Plasmodium falciparum [1] is listed as 98%; in the assay with Plasmodium falciparum [2] it was 38%; in the assay with HepG2, 14%.
For `O=C(CCc1c[nH]cn1)Nc1cccc(-c2ccc(-c3nc4cc(F)ccc4[nH]3)s2)c1`, the Inhibition in the assay on Plasmodium falciparum [1] was 100%; with Plasmodium falciparum [2], 69%; in the assay on HepG2 it was 17%.
For `N#CC1(c2ccccc2)CCN(c2nc(NCCCN3CCCC3=O)nc(N3CCCC4CCCCC43)n2)CC1` (configuration not stated), in that order: 95%, 92% and 0%.
For `COc1cccc(Nc2nccc(NCC(O)c3ccc(C(F)(F)F)cc3)n2)c1` (configuration not stated), in that order: 99%, 28% and 14%.
With `COc1cccc(NC(=O)Nc2ccc(-c3oc(C(=O)NCC(c4ccccc4)N(C)C)cc3-c3ccncc3)cc2)c1.O=C(O)C(F)(F)F` (configuration not stated), the Inhibition with Plasmodium falciparum [1] is given as 100%; with Plasmodium falciparum [2], 99%; in the assay on HepG2 it was 6%.
In the case of `O=C(/C=C/c1ccc(Cl)c(Cl)c1)NCCCCCCN1CCN(C(=O)Nc2ccc(F)c(Cl)c2)CC1`, the Inhibition in the assay with Plasmodium falciparum [1] was 86%; in the assay on Plasmodium falciparum [2], 2%; in the assay on HepG2, 40%.
With `CCC1CN2CCc3c([nH]c4ccccc34)C2CC1CC1=NCCc2c1[nH]c1ccc(OC)cc21.Cl` (configuration not stated), the Inhibition with Plasmodium falciparum [1] is given as 100%; in the assay on Plasmodium falciparum [2], 68%; in the assay on HepG2, 99%.
With `Br.C/C=C/C=C/C1=NCCc2cc(OCCC)ccc21`, the Inhibition amounted to 87% with Plasmodium falciparum [1], 40% in the assay with Plasmodium falciparum [2] and 0% with HepG2.
